This note sets out measurements from PubChem BioAssay AID493192 (National Center for Advancing Translational Sciences (NCATS), 2011).

Results filed as inconclusive are left out. Where a call stands in place of a potency, no number is given. Active and inactive are the calls of the source. Calls come from the whole dose curve; as a rule, active = well fitted activation curve with a large enough effect; inconclusive = small, poorly fitted or top-dose-only effect; inactive = no such curve, though single readings can be large or run the other way.
Potency is the fitted concentration of half-maximal effect.

The experiment is described as follows: qHTS Assay for Identifying a Potential Treatment of Ataxia-Telangiectasia: Hit Validation.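 Note: phospho-KAP1 level by AlphaLISA as a proxy for ATM-like kinase activity.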 The note with it: Ataxia-telangiectasia cell-based hit validation qHTS, in ATM-null A-T patient fibroblasts; series mostly up to 76.9 µM. The essentials: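 hTERT-immortalized A-T patient fibroblasts (F2112) were dosed at up to 76.7 uM final for 60 min at 37C. After a further 30 min incubation, cells were lysed, and phospho-KAP1 was detected by AlphaLISA after 6 hr at 25C.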
With `COC(=O)c1cccc2c1-c1ccccc1/C2=N\NC(N)=O`, the Potency result was “inactive”.

Take `CC(CCc1ccccc1)NC(=O)COC(=O)c1ccc(F)cc1` (centres undefined): the Potency result is “inactive”.

For `CC1C(c2ccccc2)N(C)C(c2ccccc2)CC1(O)c1ccccc1` (centres undefined), the Potency was 13 µM (active).

With `CSc1nc(SCC(=O)O)c2c3c(sc2n1)COC(C)(C)C3`, the Potency result is “inactive”.

On to `CC(C)(C)C1CCC2(CC1)SCC(=O)N2c1ccccc1` (centres undefined), for which the Potency entry is “inactive”.

Turning to `Cc1ccccc1S(=O)(=O)Oc1ccc2ccc(O)cc2c1`, the Potency result was “inactive”.

For the compound `CC(C)(CO)NC(=O)c1ccc2c(c1)C(=O)c1ccccc1-2`, the Potency entry is “inactive”.

`CCn1c2ccccc2c2c3ncc4cccn4c3ccc21`: the Potency is 46.3 µM (active).

Consider `Cc1ccc(C(=O)c2c(C)oc3c2C(=O)C(=O)c2ccccc2-3)cc1`, for which the Potency is 26 µM (active).

With `CCCN1C2CCCC1CC(NC(=S)Nc1cccc(C)c1C)C2` (centres undefined), the Potency result was “inactive”.

Consider `COc1ccc(NC(=O)C2CC2)cc1OC1CCCC1`, for which the Potency entry is “inactive”.

In the case of `CC1CCCC(C)N1CCCNC(=O)Cn1ncc2c3ccccc3n(C)c2c1=O` (centres undefined), the Potency is 23.2 µM (active).

In the case of `Cc1ccc(OCC(=O)N(Cc2cccs2)C2CCS(=O)(=O)C2)cc1C` (centres undefined), the Potency entry is “inactive”.

With `O=C(CSc1nnc(CNC(=O)c2ccccc2)o1)NCCc1ccccc1`, the Potency result is “inactive”.

As for `CCC12CN(C(=O)c3ccc([N+](=O)[O-])cc3)CC(CC)(CN(C(=O)c3ccc([N+](=O)[O-])cc3)C1)C2=O`, the Potency entry is “inactive”.

In the case of `CCCCn1c2c(c(=N)c3ccccc31)CCC2`, the Potency entry was “inactive”.

Turning to `Clc1cccc(CN2CCC(Cc3ccccc3)CC2)c1`, the Potency was 13 µM (active).

`CCOc1ccc(NC2=NCC(=O)N2Cc2cccs2)cc1`: the Potency entry was “inactive”.

With `O=C(NCCCN1CCOCC1)c1ccc2c(c1)N(Cc1cccc(F)c1)C(=O)c1ccccc1S2`, the Potency is 7.33 µM (active).
